Experimental data: PubChem BioAssay (NCATS)
Results filed as inconclusive are left out. Calls of active or inactive are those of the source. Calls follow the shape of the dose curve; as a rule, active = well fitted inhibition curve with a large enough effect; inconclusive = small, poorly fitted or top-dose-only effect; inactive = flat fitted curve, though single readings scatter.

Test system: ATS189
Assay: qHTS profiling for inhibitors of Plasmodium falciparum proliferation (AID 504749); also: nearly all actives have a fitted effect of over 60% in size;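 as to activity, negative = inhibition: 0% = DMSO vehicle and full inhibition = artemisinin control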
Conditions: P. falciparum in erythrocytes, SYBR Green DNA, 72 h; series mostly up to 28.7 µM; activity, negative = inhibition: at the top concentration
Outline: (§1)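 In a 72 h erythrocytic culture (37 C, humidified, 5% CO2) at 2.5% hematocrit and 0.3% starting parasitemia, compounds were tested; SYBR Green I in detergent lysis buffer stained parasite DNA overnight.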
Potency is read from the fitted curve at half-maximal effect.

Question: For `CO/N=C(/C(=O)N[C@@H]1C(=O)N2C(C(=O)O)=CCS[C@H]12)c1csc(N)n1`, which “activity, negative = inhibition” value is on record?
Answer: 8.2% (inactive)

Question: With `Cc1cc(CC(C)CC(C)(C)C)n(O)c(=O)c1` (configuration not stated) as the molecule, how does the Potency read?
Answer: 3.16 µM (active)

Question: How did the “activity, negative = inhibition” value turn out when `CC1CCC(C(C)C)C(OC(=O)c2ccccc2O)C1` (configuration not stated) was run?
Answer: 13.3% (inactive)

Question: With `CC(C)(CO)C(O)C(=O)NCCCC(=O)O` (configuration not stated) as the molecule, how does the Potency read?
Answer: 2.82 µM (active)

Question: `CO[C@@H]1[C@@H](OC2OC(C)C(OC3CC(C)(O)C(OC(=O)CC(C)C)C(C)O3)C(N(C)C)C2O)[C@@H](CC=O)C[C@@H](C)C(=O)/C=C\C2O[C@H]2C[C@@H](C)OC(=O)C[C@H]1OC(C)=O` (some centres not stated) was tested. Which Potency did it give?
Answer: 11.2 µM (active)

Question: How did the “activity, negative = inhibition” value turn out when `CCC(=O)O[C@@H](OP(=O)(CCCCc1ccccc1)CC(=O)N1C[C@H](C2CCCCC2)C[C@H]1C(=O)O)C(C)C` (some centres not stated) was run?
Answer: -7.19% (inactive)

Question: Which Potency does the source give for `CC(=O)O[C@@]12CO[C@@H]1C[C@H](O)[C@@]1(C)C(=O)[C@H](O)C3=C(C)[C@@H](OC(=O)C(O)[C@@H](NC(=O)OC(C)(C)C)c4ccccc4)C[C@@](O)([C@@H](OC(=O)c4ccccc4)[C@H]21)C3(C)C` (some centres not stated) here?
Answer: 0.0355 µM (active)

Question: `CC1(C)S[C@@H]2[C@H](NC(=O)COc3ccccc3)C(=O)N2[C@H]1C(=O)O` was tested. Which “activity, negative = inhibition” value did it give?
Answer: 6.66% (inactive)

Question: With `CCN1/C(=C/C=C/C=C/c2sc3ccccc3[n+]2CC)Sc2ccccc21` as the molecule, how does the Potency read?
Answer: 4.47 µM (active)

Question: `O=NCc1ccc([N+](=O)[O-])o1` was tested. Which “activity, negative = inhibition” value did it give?
Answer: -24.5% (inactive)

Test system: ATS95
Assay: as above
Conditions: P. falciparum in erythrocytes, SYBR Green DNA, 72 h; series mostly up to 28.7 µM; activity, negative = inhibition: at the top concentration
Outline: as §1

Question: For `CO/N=C(/C(=O)N[C@@H]1C(=O)N2C(C(=O)O)=CCS[C@H]12)c1csc(N)n1`, which “activity, negative = inhibition” value is on record?
Answer: -3% (inactive)

Question: For `Cc1cc(CC(C)CC(C)(C)C)n(O)c(=O)c1` (configuration not stated), which Potency is on record?
Answer: 3.16 µM (active)

Question: For `CC1CCC(C(C)C)C(OC(=O)c2ccccc2O)C1` (configuration not stated), which “activity, negative = inhibition” value is on record?
Answer: 2.39% (inactive)

Question: How did the “activity, negative = inhibition” value turn out when `CC(C)(CO)C(O)C(=O)NCCCC(=O)O` (configuration not stated) was run?
Answer: -56.3% (inactive)

Question: With `CO[C@@H]1[C@@H](OC2OC(C)C(OC3CC(C)(O)C(OC(=O)CC(C)C)C(C)O3)C(N(C)C)C2O)[C@@H](CC=O)C[C@@H](C)C(=O)/C=C\C2O[C@H]2C[C@@H](C)OC(=O)C[C@H]1OC(C)=O` (some centres not stated) as the molecule, how does the Potency read?
Answer: 11.2 µM (active)

Question: `CCC(=O)O[C@@H](OP(=O)(CCCCc1ccccc1)CC(=O)N1C[C@H](C2CCCCC2)C[C@H]1C(=O)O)C(C)C` (some centres not stated) was tested. Which “activity, negative = inhibition” value did it give?
Answer: -3.11% (inactive)

Question: `CC(=O)O[C@@]12CO[C@@H]1C[C@H](O)[C@@]1(C)C(=O)[C@H](O)C3=C(C)[C@@H](OC(=O)C(O)[C@@H](NC(=O)OC(C)(C)C)c4ccccc4)C[C@@](O)([C@@H](OC(=O)c4ccccc4)[C@H]21)C3(C)C` (some centres not stated) was tested. Which Potency did it give?
Answer: 0.0355 µM (active)

Question: With `CC1(C)S[C@@H]2[C@H](NC(=O)COc3ccccc3)C(=O)N2[C@H]1C(=O)O` as the molecule, how does the “activity, negative = inhibition” value read?
Answer: 1.64% (inactive)

Question: How did the Potency turn out when `CCN1/C(=C/C=C/C=C/c2sc3ccccc3[n+]2CC)Sc2ccccc21` was run?
Answer: 5.01 µM (active)

Question: Which “activity, negative = inhibition” value does the source give for `O=NCc1ccc([N+](=O)[O-])o1` here?
Answer: -20.4% (inactive)

Test system: C2A
Assay: as above
Conditions: P. falciparum in erythrocytes, SYBR Green DNA, 72 h; series mostly up to 28.7 µM; activity, negative = inhibition: at the top concentration
Outline: as §1

Question: For `CO/N=C(/C(=O)N[C@@H]1C(=O)N2C(C(=O)O)=CCS[C@H]12)c1csc(N)n1`, which “activity, negative = inhibition” value is on record?
Answer: -1.67% (inactive)

Question: How did the Potency turn out when `Cc1cc(CC(C)CC(C)(C)C)n(O)c(=O)c1` (configuration not stated) was run?
Answer: 2.51 µM (active)

Question: With `CC1CCC(C(C)C)C(OC(=O)c2ccccc2O)C1` (configuration not stated) as the molecule, how does the “activity, negative = inhibition” value read?
Answer: -7.33% (inactive)

Question: How did the Potency turn out when `CO[C@@H]1[C@@H](OC2OC(C)C(OC3CC(C)(O)C(OC(=O)CC(C)C)C(C)O3)C(N(C)C)C2O)[C@@H](CC=O)C[C@@H](C)C(=O)/C=C\C2O[C@H]2C[C@@H](C)OC(=O)C[C@H]1OC(C)=O` (some centres not stated) was run?
Answer: 10 µM (active)

Question: `CCC(=O)O[C@@H](OP(=O)(CCCCc1ccccc1)CC(=O)N1C[C@H](C2CCCCC2)C[C@H]1C(=O)O)C(C)C` (some centres not stated) was tested. Which “activity, negative = inhibition” value did it give?
Answer: -6.73% (inactive)

Question: With `CC(=O)O[C@@]12CO[C@@H]1C[C@H](O)[C@@]1(C)C(=O)[C@H](O)C3=C(C)[C@@H](OC(=O)C(O)[C@@H](NC(=O)OC(C)(C)C)c4ccccc4)C[C@@](O)([C@@H](OC(=O)c4ccccc4)[C@H]21)C3(C)C` (some centres not stated) as the molecule, how does the Potency read?
Answer: 0.0316 µM (active)

Question: Which “activity, negative = inhibition” value does the source give for `CC1(C)S[C@@H]2[C@H](NC(=O)COc3ccccc3)C(=O)N2[C@H]1C(=O)O` here?
Answer: 1.86% (inactive)

Question: `CCN1/C(=C/C=C/C=C/c2sc3ccccc3[n+]2CC)Sc2ccccc21` was tested. Which Potency did it give?
Answer: 3.55 µM (active)

Question: With `O=NCc1ccc([N+](=O)[O-])o1` as the molecule, how does the “activity, negative = inhibition” value read?
Answer: -24.3% (inactive)

Test system: CP185
Assay: as above
Conditions: P. falciparum in erythrocytes, SYBR Green DNA, 72 h; series mostly up to 28.7 µM; activity, negative = inhibition: at the top concentration
Outline: as §1

Question: `CO/N=C(/C(=O)N[C@@H]1C(=O)N2C(C(=O)O)=CCS[C@H]12)c1csc(N)n1` was tested. Which “activity, negative = inhibition” value did it give?
Answer: 5.22% (inactive)

Question: Which Potency does the source give for `Cc1cc(CC(C)CC(C)(C)C)n(O)c(=O)c1` (configuration not stated) here?
Answer: 1.12 µM (active)

Question: `CC1CCC(C(C)C)C(OC(=O)c2ccccc2O)C1` (configuration not stated) was tested. Which “activity, negative = inhibition” value did it give?
Answer: 13.9% (inactive)

Question: How did the Potency turn out when `CO[C@@H]1[C@@H](OC2OC(C)C(OC3CC(C)(O)C(OC(=O)CC(C)C)C(C)O3)C(N(C)C)C2O)[C@@H](CC=O)C[C@@H](C)C(=O)/C=C\C2O[C@H]2C[C@@H](C)OC(=O)C[C@H]1OC(C)=O` (some centres not stated) was run?
Answer: 7.94 µM (active)

Question: `CCC(=O)O[C@@H](OP(=O)(CCCCc1ccccc1)CC(=O)N1C[C@H](C2CCCCC2)C[C@H]1C(=O)O)C(C)C` (some centres not stated) was tested. Which “activity, negative = inhibition” value did it give?
Answer: 3.18% (inactive)

Question: How did the Potency turn out when `CC(=O)O[C@@]12CO[C@@H]1C[C@H](O)[C@@]1(C)C(=O)[C@H](O)C3=C(C)[C@@H](OC(=O)C(O)[C@@H](NC(=O)OC(C)(C)C)c4ccccc4)C[C@@](O)([C@@H](OC(=O)c4ccccc4)[C@H]21)C3(C)C` (some centres not stated) was run?
Answer: 0.0251 µM (active)

Question: Which “activity, negative = inhibition” value does the source give for `CC1(C)S[C@@H]2[C@H](NC(=O)COc3ccccc3)C(=O)N2[C@H]1C(=O)O` here?
Answer: 1.08% (inactive)

Question: For `CCN1/C(=C/C=C/C=C/c2sc3ccccc3[n+]2CC)Sc2ccccc21`, which Potency is on record?
Answer: 3.98 µM (active)
